HEK293 tox: Cytotoxic Profiling in HEK 293 Cell Line of Diverse Libraries Using Quantitative High-Throughput Screening; Potency, µM (doses to about 115 µM), for inactives: at the top dose activity change, negative = cytotoxicity, usual class: inhibitors; 94,000 compounds, 6.6% hits; HEK 293 viability, ATP luminescence (CellTiter-Glo), 48-72 h; further: nearly all actives have a fitted effect of over 60% in size
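ATP-coupled CellTiter-Glo luminescence served as viability read-out, recorded 10 min after reagent addition at room temperature. HEK 293 cells, 250 cells/well, had been incubated with pintool-transferred compound for 48 or 72 hr at 37 degree Celsius.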
3T3 cytotox: Cytotoxic Profiling in NIH 3T3 Cell Line of Diverse Libraries Using Quantitative High-Throughput Screening. NIH 3T3 viability, CellTiter-Glo ATP luminescence, 48-72 h. Potency, µM (titrated, usually from 96.7 µM), for the others: at the highest dose activity change, negative = cytotoxicity, actives largely listed as inhibitors. 94,000 compounds, 4.3% hits; further: nearly all actives have a fitted effect of over 55% in size
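Viability of NIH 3T3 cells after 48 or 72 hr compound treatment at 37 °C was assessed by CellTiter-Glo, with luminescence imaged following a 10 min room-temperature step.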
HEK293 viab: GF-AFC viability counterscreen for inhibitors of alpha-synuclein gene (SNCA) expression | HEK-293-SNCA-luc viability, GF-AFC fluorescence, 24 h | Potency, µM (highest dose often 57.1 µM), without a hit: top-dose activity change, negative = cytotoxicity, usual class: cytotoxic | 150,000 compounds, 0.12% hits | AID 1671193, 2021;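 further: 0% = DMSO-treated cells and -100% = medium-only wells without cells; nearly all actives have a fitted effect of over 30% in size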
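HEK-293-SNCA-luc cells (1500/well) plated 24 h, then exposed 24 h to a dilution series; GF-AFC added 30 min at 37C, fluorescence 405/540 nm; normalised to medium-only and DMSO wells, Hill fit.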
SNCA expr inh: Primary qHTS assay for inhibitors of alpha-synuclein gene (SNCA) expression | HEK-293 SNCA-luciferase knock-in, luminescence, 24 h | Potency, µM (highest dose often 57.2 µM), without a hit: at the highest dose activity change, negative = inhibition, actives largely listed as inhibitors | 140,000 compounds, 0.17% hits | AID 1671194, 2021;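 further: plate controls were DMSO cells for no effect and cell-free wells for full effect; nearly all actives have a fitted effect of over 45% in size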
NPR1 antag: Natriuretic polypeptide receptor (hNpr1) antagonism - Primary qHTS; Atrial natriuretic peptide receptor 1 (Homo sapiens), P16066; HEK293 hNpr1 GloSensor cGMP, ANP-stimulated luminescence; Potency, µM (titrated, usually from 46.3 µM), for the others: at the top dose activity change, negative = inhibition, most hits filed as inhibitors; 76,000 compounds, 1.6% hits; AID 1347048, 2019; calls by dose curve; further: nearly all actives have a fitted effect of over 60% in size
Target sequence (P16066 whole entry, looked up): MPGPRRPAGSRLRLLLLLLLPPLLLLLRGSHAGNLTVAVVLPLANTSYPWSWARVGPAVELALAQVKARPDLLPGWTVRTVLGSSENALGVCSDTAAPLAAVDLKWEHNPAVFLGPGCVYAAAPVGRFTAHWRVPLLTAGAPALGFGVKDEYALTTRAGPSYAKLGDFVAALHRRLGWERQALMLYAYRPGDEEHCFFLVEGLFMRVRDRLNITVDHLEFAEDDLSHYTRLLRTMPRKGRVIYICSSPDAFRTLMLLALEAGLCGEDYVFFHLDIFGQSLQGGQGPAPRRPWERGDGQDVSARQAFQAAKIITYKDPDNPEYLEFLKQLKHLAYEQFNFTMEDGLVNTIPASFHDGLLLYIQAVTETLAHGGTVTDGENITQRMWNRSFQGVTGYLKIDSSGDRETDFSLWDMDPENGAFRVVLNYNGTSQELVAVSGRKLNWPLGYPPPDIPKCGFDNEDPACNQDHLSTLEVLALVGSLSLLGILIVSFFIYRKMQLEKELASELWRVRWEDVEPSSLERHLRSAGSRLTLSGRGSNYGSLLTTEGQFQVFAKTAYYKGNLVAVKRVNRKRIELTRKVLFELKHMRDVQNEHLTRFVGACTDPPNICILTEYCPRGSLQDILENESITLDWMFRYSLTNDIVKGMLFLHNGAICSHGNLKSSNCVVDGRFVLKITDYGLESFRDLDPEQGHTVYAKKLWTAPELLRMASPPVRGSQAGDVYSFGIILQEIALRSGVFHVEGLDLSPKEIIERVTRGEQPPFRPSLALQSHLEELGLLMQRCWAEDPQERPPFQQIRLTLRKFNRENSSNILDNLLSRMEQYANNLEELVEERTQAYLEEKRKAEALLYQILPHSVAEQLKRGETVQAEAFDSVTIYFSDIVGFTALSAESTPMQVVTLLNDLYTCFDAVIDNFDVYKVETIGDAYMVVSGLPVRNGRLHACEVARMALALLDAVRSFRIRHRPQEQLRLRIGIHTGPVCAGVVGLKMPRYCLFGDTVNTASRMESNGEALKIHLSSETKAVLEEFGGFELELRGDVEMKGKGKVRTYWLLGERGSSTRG
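Compound pre-incubated 30 min at room temperature on GloSensor-loaded HEK293 cells stably carrying hNpr1 and the pGS-40F cGMP biosensor. Stimulation uses hNppA at 0.1 nM final; luminescence is taken at baseline and 20 min post-agonist.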
FLuc inh: Firefly luciferase inhibition profiling of diverse chemical library using quantitative high-throughput screening | purified P. pyralis luciferase, luminescence, biochemical | Luciferin 4-monooxygenase (Photinus pyralis), P08659 | 76,000 compounds, 2.5% hits | AID 1347043, 2019 | Potency, µM (top dose mostly 115 µM), hits mostly inhibitors; further: nearly all actives have a fitted effect of over 65% in size
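FLuc 10nM, D-luciferin 10uM, ATP 10uM, Mg acetate 10mM, Tris acetate pH 7.5, Tween/BSA; cpd qHTS; enzyme added last; CCD luminescence.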
Numbers without * were called inactive; [ ] = dose if it differs, or a comment. Most compounds without a hit are left out; they make up all but 7.4% or so of the library. Unless noted, the call rests on the fitted dose curve; in most records, active means well fitted curve in the direction sought with a large enough effect; inconclusive means small, poorly fitted or top-dose-only effect, or another doubt; inactive means no such curve, though single readings can be large; an effect the other way counts as inactive or inconclusive. Unless noted, on the % scale 0 is the no-effect control and ±100 the full control effect; potency means the concentration at half of the fitted maximal effect.

How did F[C@@H]1CN(Cc2ccc(C(F)(F)F)cc2)C[C@@H]1OCc1nc2ccncc2[nH]1 do in these assays?
HEK293 tox: inconclusive; 3T3 cytotox: inconclusive; HEK293 viab: -13%[87.6 µM]; SNCA expr inh: -17%[87.6 µM]; NPR1 antag: inconclusive; FLuc inh: inactive

How did O=C(NCC1Cn2cccc2CN1Cc1ccccc1)c1n[nH]c2ccccc12 (stereo not given) do in these assays?
HEK293 tox: inconclusive; 3T3 cytotox: inconclusive; HEK293 viab: -2%; SNCA expr inh: 103%; NPR1 antag: -27%; FLuc inh: 14µM*

How did COc1ccccc1OCC(=O)c1ccc2c(c1)N(C(C)C(=O)NCCc1ccccc1)C(=O)CO2 (stereo not given) do in these assays?
HEK293 tox: inconclusive; 3T3 cytotox: inconclusive; HEK293 viab: -30%; SNCA expr inh: 8%; NPR1 antag: 7%; FLuc inh: inactive

What do the screens show for `CC(Nc1ccc(-c2nc(CCCc3ccccc3)no2)cn1)c1cnn(C)c1` (stereo not given)?
HEK293 tox: inconclusive; 3T3 cytotox: inconclusive; HEK293 viab: -4%; SNCA expr inh: 142%; NPR1 antag: -24%; FLuc inh: 16µM*

How did Oc1ccc(-c2nc(C3CC3)nc3c2CCN(Cc2ccsc2)CC3)cc1 do in these assays?
HEK293 tox: inconclusive; 3T3 cytotox: inconclusive; HEK293 viab: 9%; SNCA expr inh: 7%

Results for O=C1NC(C(=O)N2CCN(c3ccccn3)CC2)Cn2cccc21 (stereo not given) ?
HEK293 tox: -10%; 3T3 cytotox: -23%; HEK293 viab: -5%; SNCA expr inh: 7%

Results for O=C(NCc1ccc(F)cc1F)c1cc2n(n1)CC(c1ccc(Cl)cc1)OC2 (stereo not given) ?
HEK293 tox: inconclusive; 3T3 cytotox: inconclusive; HEK293 viab: 9%; SNCA expr inh: -27%; NPR1 antag: inconclusive; FLuc inh: inactive

How did O=C(NCc1ccccc1Cl)c1nc2sccn2c1-c1ccncc1 do in these assays?
HEK293 tox: inconclusive; 3T3 cytotox: inconclusive; HEK293 viab: 2%; SNCA expr inh: -8%

How did Cc1cccc(-c2cccc(CN3CCC(NC(=O)c4ccc(C(F)(F)F)cc4)CC3)c2)c1 do in these assays?
HEK293 tox: -23%; 3T3 cytotox: -11%; HEK293 viab: 4%; SNCA expr inh: -2%

Results for O=C(NCc1ccccn1)c1cccc(OC2CCN(c3cnccn3)CC2)c1 ?
HEK293 tox: 45µM*; 3T3 cytotox: inconclusive; HEK293 viab: -14%; SNCA expr inh: -9%; NPR1 antag: inconclusive; FLuc inh: inactive

Results for O=C(NC1CC1)c1ccc2oc(-c3ccnc(Cl)c3)nc2c1 ?
HEK293 tox: inconclusive; 3T3 cytotox: inconclusive; HEK293 viab: 2%[12.5 µM]; SNCA expr inh: 68%[87.6 µM]

How did O=C1[C@@H]2C[C@@H](CN2CC2CC2)Oc2ccccc2N1Cc1ccc(OC(F)(F)F)cc1 do in these assays?
HEK293 tox: 56µM*; 3T3 cytotox: 40µM*; HEK293 viab: -11%[87.6 µM]; SNCA expr inh: -8%[87.6 µM]; NPR1 antag: inconclusive; FLuc inh: inactive

What do the screens show for `Cc1nn(-c2ccccc2)c2c1C(C(C)C)N(C1CN(C(=O)c3ccc(Cl)cc3)C1)C2=O` (stereo not given)?
HEK293 tox: 32µM*; 3T3 cytotox: inconclusive

How did CC(C)CCNC[C@H]1O[C@H](Cc2cc(-c3ccc(F)cc3)on2)CC[C@@H]1O do in these assays?
HEK293 tox: 89µM*; 3T3 cytotox: 50µM*; HEK293 viab: -10%[87.6 µM]; SNCA expr inh: 81%[87.6 µM]; NPR1 antag: inconclusive; FLuc inh: inconclusive

What do the screens show for `CNC(=O)N1CCC2(CC1)CC(Cc1ccc(C)cc1)CCO2` (stereo not given)?
HEK293 tox: inconclusive; 3T3 cytotox: -26%; HEK293 viab: 14%; SNCA expr inh: -4%

How did COCCCn1c(=O)c(C(=O)N2CCN(C(=O)c3ccc(Cl)nc3)CC2)nc2cccnc21 do in these assays?
HEK293 tox: inactive; 3T3 cytotox: -22%; HEK293 viab: -6%; SNCA expr inh: -14%

How did COCCOC(=O)C1=C(C)N=C2SC=C(CC(=O)NCCc3ccccc3)N2C1c1ccccc1 (stereo not given) do in these assays?
HEK293 tox: 50µM*; 3T3 cytotox: inconclusive; HEK293 viab: -11%; SNCA expr inh: -2%; NPR1 antag: -3%; FLuc inh: inactive

Results for Cc1ccc(Nc2ccnc(N3CCCC3C(=O)NCc3cccc(Cl)c3)n2)cc1 (stereo not given) ?
HEK293 tox: inconclusive; 3T3 cytotox: inconclusive; HEK293 viab: 7%[12.5 µM]; SNCA expr inh: -4%

What do the screens show for `O=C(NCc1ccccn1)c1csc(N2CCN(c3ccccc3)CC2)n1`?
HEK293 tox: 40µM*; 3T3 cytotox: inconclusive; HEK293 viab: -2%; SNCA expr inh: 1%; NPR1 antag: -20%; FLuc inh: inactive

Results for O=C(c1ccc(Oc2ccccc2)cc1)N1CCNc2cnc(Nc3cccc(C(F)(F)F)c3)nc2C1 ?
HEK293 tox: 22µM*; 3T3 cytotox: 25µM*; HEK293 viab: -10%; SNCA expr inh: inconclusive; NPR1 antag: inconclusive; FLuc inh: inactive

Results for COc1ccc(C2Cn3nnc(C(=O)N4CCC(C(=O)Nc5cccc(Cl)c5)CC4)c3CO2)cc1 (stereo not given) ?
HEK293 tox: -27%; 3T3 cytotox: -6%; HEK293 viab: -13%; SNCA expr inh: inconclusive; NPR1 antag: 0%; FLuc inh: inactive

Results for CCOC(=O)C[C@@H]1C[C@@H](C(C)C)[C@H](CNS(=O)(=O)c2ccccc2)C=C1C ?
HEK293 tox: 63µM*; 3T3 cytotox: inconclusive; HEK293 viab: inconclusive; SNCA expr inh: inconclusive; NPR1 antag: inconclusive; FLuc inh: inactive

Bioassay records (PubChem BioAssay)
